Laboratory results taken from PubChem BioAssay AID1259415 (National Center for Advancing Translational Sciences (NCATS), 2018).
About 18,000 (4.4%) of roughly 410,000 compounds were called active. About 7% were inconclusive and are not listed. The sample as a whole holds a higher share of actives than the screen did. A number with no mark means an inactive call. No stated cut-off is given here; in the data, active means activity change below about -60%; inconclusive means no clear call, values can overlap the other calls; inactive means above about -39%.

Assay: qHTS Assay for inhibitors of the human cytomegalovirus (HCMV)
Conditions: HFF cells, HCMV-luciferase reporter, 72 h; at 57.5 µM; hits give low values
Procedure, shortened: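 After 16 h attachment at 37C, HFF cells received test compound and HCMV-luciferase (1 PFU/cell); reporter luminescence read 72 h later, data normalized against buffer-only and known inhibitor Salinomycin.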
On the % scale 0 is the no-effect control and ±100 the full control effect.

Question: Which activity change, negative = inhibition does the source give for `CCN(CC)P(=O)(Oc1cccc(C)c1)N(CC)CC` here?
Answer: -101% (active)

Question: With `COc1cccc(N(C(=O)C2COc3ccccc3O2)C(C(=O)NC2CCCCC2)c2ccc(O)cc2)c1` (stereo not drawn) as the compound, how does the activity change, negative = inhibition read?
Answer: -15.7%

Question: For `CCOC(=O)c1c(C)oc2nc(C)nc(N3CCN(c4ccc(OC)cc4)CC3)c12`, which activity change, negative = inhibition is on record?
Answer: -14.4%

Question: With `Cc1cc(NC(=O)CC(C)C)cc(-c2nc3ncccc3o2)c1O` as the compound, how does the activity change, negative = inhibition read?
Answer: 5.83%

Question: For `Cc1cc(F)ccc1NS(=O)(=O)c1ccc(-n2cccn2)cc1`, which activity change, negative = inhibition is on record?
Answer: -27.3%

Question: With `O=C(NCC(c1ccco1)S(=O)(=O)c1cccs1)c1ccc(F)cc1` (stereo not drawn) as the compound, how does the activity change, negative = inhibition read?
Answer: 0%

Question: Which activity change, negative = inhibition does the source give for `N#Cc1cccc(NC(=O)CN2CCCCCC2)c1` here?
Answer: -11.3%

Question: With `O=C(OCCN1CCOCC1)C1(c2ccccc2)CCCCC1` as the compound, how does the activity change, negative = inhibition read?
Answer: -71.6% (active)

Question: For `CC(C)CN1Cc2cc(N3CCCCC3)ccc2-n2nncc2C1`, which activity change, negative = inhibition is on record?
Answer: 10.2%

Question: Which activity change, negative = inhibition does the source give for `C[C@]12CC[C@H](O)C[C@H]1CC[C@@H]1C2CC[C@]2(C)[C@@H](C3=CC(=O)OC3)[C@@H](O)C[C@]12O` (stereo partly drawn) here?
Answer: -99.6% (active)

Question: For `COc1ccc(S(=O)(=O)N2CCOCC2)cc1NC(=O)CSc1cc(C)ccc1C`, which activity change, negative = inhibition is on record?
Answer: -10.1%

Question: Which activity change, negative = inhibition does the source give for `COc1cc(C(=O)N(C)Cc2cccc(OC)c2OC)ccc1OCC(=O)Nc1cccc(C(F)(F)F)c1` here?
Answer: -86.1% (active)

Question: For `CC(C)CNC(=O)CC(c1ccccc1)c1c(O)ccc2ccccc12` (stereo not drawn), which activity change, negative = inhibition is on record?
Answer: 16%

Question: Which activity change, negative = inhibition does the source give for `COc1cccc(CNC(=O)CN2C(=O)CCc3cc(S(=O)(=O)N4CCOCC4)ccc32)c1` here?
Answer: 7.53%

Question: Which activity change, negative = inhibition does the source give for `N#C[C@]1(S(=O)(=O)c2ccccc2)C[C@@H]2ON=C(c3cccc(Br)c3)[C@@H]2C1` here?
Answer: -79.5% (active)

Question: Which activity change, negative = inhibition does the source give for `COc1cc(NC(=O)c2nc3ccccc3nc2C)cc(OC)c1OC` here?
Answer: 22.8%

Question: Which activity change, negative = inhibition does the source give for `COc1ccc(OC)c(-c2noc(N3CCN(c4cc(Cl)ccc4C)CC3)n2)c1` here?
Answer: -0.0922%

Question: Which activity change, negative = inhibition does the source give for `COc1c(Cl)cc(Cl)cc1C(=O)Nc1cccc2cccnc12` here?
Answer: 33.4%

Question: For `Cc1cccc(CSc2nc3ccncc3n2CC(=O)N(C)C2CCCCC2)c1`, which activity change, negative = inhibition is on record?
Answer: 19.5%

Question: For `O=c1c2ccccc2[nH]c(=S)n1-c1cccc(Cl)c1`, which activity change, negative = inhibition is on record?
Answer: -21.9%

Question: With `Cc1ccc(NC(=O)CS(=O)CC(=O)N(c2ccccc2)C(C)C(=O)NC2CCCC2)cc1` (stereo not drawn) as the compound, how does the activity change, negative = inhibition read?
Answer: 4.37%

Question: With `C#Cc1cc(N2CCN(C(=O)c3ccoc3)CC2)n2nc(-c3cccc(Cl)c3)cc2n1` as the compound, how does the activity change, negative = inhibition read?
Answer: -102% (active)

Question: With `CC(=O)[C@@]12O[C@@H]1C[C@H]1[C@@H]3CC[C@H]4C[C@@H](O)CC[C@]4(C)[C@H]3CC[C@@]12C` as the compound, how does the activity change, negative = inhibition read?
Answer: -16%

Question: Which activity change, negative = inhibition does the source give for `CC1CC(C)CN(S(=O)(=O)c2ccc(C(=O)NN3CCOCC3)cc2)C1` (stereo not drawn) here?
Answer: -27.9%

Question: For `O=C(NCc1ccc2c(c1)CCN2C(=O)c1ccccc1)Nc1cc(F)ccc1F`, which activity change, negative = inhibition is on record?
Answer: -84.8% (active)

Question: Which activity change, negative = inhibition does the source give for `CC(=O)c1ccc(N2CCN(S(=O)(=O)c3ccc4c(c3)CC(=O)N4C)CC2)cc1` here?
Answer: -36.7%

Question: With `COc1cccc(NC(=O)CN(C)C(C)C(=O)Nc2ccc(C#N)cc2)c1` (stereo not drawn) as the compound, how does the activity change, negative = inhibition read?
Answer: -15.8%

Question: Which activity change, negative = inhibition does the source give for `COc1ccccc1-c1cc(C(F)(F)F)nc(S(=O)(=O)CCCC(=O)Nc2ccc(F)cc2F)n1` here?
Answer: -93% (active)

Question: With `Cc1cc(Cl)c(S(=O)(=O)N(C)C)cc1OCC(N)=O` as the compound, how does the activity change, negative = inhibition read?
Answer: 12.2%

Question: Which activity change, negative = inhibition does the source give for `CS(=O)(=O)c1ccc(-c2nnc(NC(=O)c3ccc4c(c3)OCCO4)o2)cc1` here?
Answer: -0.462%

Question: Which activity change, negative = inhibition does the source give for `CC(=O)Nc1cccc(NC(=O)CSc2cn(CC(=O)N3CCCC3)c3ccccc23)c1` here?
Answer: -3.21%

Question: Which activity change, negative = inhibition does the source give for `CCCCn1nc2ccccc2c1OCC` here?
Answer: -7.88%

Question: Which activity change, negative = inhibition does the source give for `OC(c1ccccc1)(c1ccccc1)C1CCN(CCCOc2ccccc2)CC1` here?
Answer: 2.18%
